From publication PMC3218832 come the findings set out here.

Targets include RELARELA (p65 homodimer) (Homo sapiens, UniProt Q04206 1-307); p50p50 homodimer (Homo sapiens, UniProt P19838 7-356); RELB subunit;p50 subunit (Homo sapiens;Homo sapiens, UniProt Q01201;P19838 120-401;7-356).
Common to all, as to assay: protein binding microarray; high values mean tight binding
Details in all cases: dsDNA, one strand shown

The target of another assay is T1, p52p52 homodimer (Homo sapiens, UniProt Q00653 4-332).
T1 sequence: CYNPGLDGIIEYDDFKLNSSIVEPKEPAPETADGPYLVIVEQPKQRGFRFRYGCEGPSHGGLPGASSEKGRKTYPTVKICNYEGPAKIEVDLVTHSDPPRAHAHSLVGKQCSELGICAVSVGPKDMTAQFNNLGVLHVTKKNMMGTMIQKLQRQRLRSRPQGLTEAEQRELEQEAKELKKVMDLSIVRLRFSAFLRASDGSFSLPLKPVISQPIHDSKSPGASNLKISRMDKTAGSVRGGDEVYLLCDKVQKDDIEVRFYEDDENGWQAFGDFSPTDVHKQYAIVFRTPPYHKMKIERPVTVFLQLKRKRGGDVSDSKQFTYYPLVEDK

Assay [1] has as its target RELA (p65) subunit of heterodimer;p50 subunit (Homo sapiens;Homo sapiens, UniProt Q04206;P19838 1-307;7-356).
Assay [2] addresses RELA (p65) subunit of heterodimer;p52 subunit (Homo sapiens;Homo sapiens, UniProt Q04206;Q00653 1-307;4-332).
For another assay, the target named is T2, RELB subunit;p52 subunit (Homo sapiens;Homo sapiens, UniProt Q01201;Q00653 120-401;4-332).
T2 sequence 1: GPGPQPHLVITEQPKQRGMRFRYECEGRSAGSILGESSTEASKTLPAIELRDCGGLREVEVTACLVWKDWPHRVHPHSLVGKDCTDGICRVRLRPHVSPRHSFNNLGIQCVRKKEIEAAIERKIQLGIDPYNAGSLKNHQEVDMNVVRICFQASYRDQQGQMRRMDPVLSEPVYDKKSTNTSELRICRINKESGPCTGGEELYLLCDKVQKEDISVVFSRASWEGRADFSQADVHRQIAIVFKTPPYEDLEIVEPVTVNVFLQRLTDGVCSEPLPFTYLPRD
T2 sequence 2: T1 sequence

The target in assay [3] is C-Rel subunit;p50 subunit (Homo sapiens;Homo sapiens, UniProt Q04864;P19838 1-285;7-356).
For assay [4], the target named is T3, C-Rel subunit;p52 subunit (Homo sapiens;Homo sapiens, UniProt Q04864;Q00653 1-285;4-332).
T3 sequence 1: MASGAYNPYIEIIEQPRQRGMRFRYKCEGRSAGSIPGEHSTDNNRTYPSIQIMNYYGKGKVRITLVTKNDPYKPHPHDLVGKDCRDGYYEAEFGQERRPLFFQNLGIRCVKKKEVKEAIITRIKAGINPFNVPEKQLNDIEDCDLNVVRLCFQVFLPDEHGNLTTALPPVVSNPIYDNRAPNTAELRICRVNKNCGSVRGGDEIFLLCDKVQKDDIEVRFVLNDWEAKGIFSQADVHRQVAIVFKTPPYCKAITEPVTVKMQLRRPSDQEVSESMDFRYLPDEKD
T3 sequence 2: T1 sequence

Sequence of p50p50 homodimer (P19838 7-356): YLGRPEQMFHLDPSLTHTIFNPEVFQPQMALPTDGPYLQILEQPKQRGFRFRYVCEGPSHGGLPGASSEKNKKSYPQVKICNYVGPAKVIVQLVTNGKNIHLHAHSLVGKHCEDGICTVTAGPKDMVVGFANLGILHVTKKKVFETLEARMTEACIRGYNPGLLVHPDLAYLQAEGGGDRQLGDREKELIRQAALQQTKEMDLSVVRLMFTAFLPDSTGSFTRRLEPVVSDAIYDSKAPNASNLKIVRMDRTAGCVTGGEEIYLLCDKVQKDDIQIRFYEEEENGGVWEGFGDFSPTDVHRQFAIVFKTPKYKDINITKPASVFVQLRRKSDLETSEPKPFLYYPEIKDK
Sequence of RELARELA (p65 homodimer) (Q04206 1-307): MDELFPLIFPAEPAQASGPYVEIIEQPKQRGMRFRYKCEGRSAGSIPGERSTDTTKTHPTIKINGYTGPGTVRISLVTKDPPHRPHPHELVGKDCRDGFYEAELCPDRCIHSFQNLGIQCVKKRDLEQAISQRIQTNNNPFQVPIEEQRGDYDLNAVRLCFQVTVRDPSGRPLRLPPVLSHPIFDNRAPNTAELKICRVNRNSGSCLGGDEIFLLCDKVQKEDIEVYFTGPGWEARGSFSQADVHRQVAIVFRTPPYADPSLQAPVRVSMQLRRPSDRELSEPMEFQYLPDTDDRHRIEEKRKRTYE
Sequence of RELA (p65) subunit of heterodimer;p50 subunit (Q04206 1-307, chain 1 of 2): as the sequence (Q04206 1-307) above
Sequence of RELA (p65) subunit of heterodimer;p50 subunit (P19838 7-356, chain 2 of 2): as the sequence (P19838 7-356) above

In the case of AGGAGAACCCT, the binding signal with RELARELA (p65 homodimer) was -0.567 z-score; with p50p50 homodimer it was -0.719 z-score; with p52p52 homodimer, -0.426 z-score; in assay [1], -0.838 z-score; in assay [2], -0.729 z-score; with RELB subunit;p50 subunit, -0.652 z-score. Moreover, the binding signal with RELB subunit;p52 subunit is -0.634 z-score; in assay [3], -0.871 z-score; in assay [4], -0.624 z-score.
In the case of AAATGCTTCCC, the binding signal with RELARELA (p65 homodimer) was 0.511 z-score; with p50p50 homodimer, -0.412 z-score; with p52p52 homodimer, -0.425 z-score; in assay [1], -0.0858 z-score; in assay [2] it was -0.314 z-score; with RELB subunit;p50 subunit, -0.27 z-score. In addition, the binding signal with RELB subunit;p52 subunit was -0.535 z-score; in assay [3], 0.16 z-score; in [4], -0.384 z-score.
With AGGTTCATCCC, the binding signal in the assay with RELARELA (p65 homodimer) was -0.622 z-score; with p50p50 homodimer, -0.302 z-score; with p52p52 homodimer it was -0.0688 z-score; in assay [1] it was -0.431 z-score; in assay [2], -0.313 z-score; with RELB subunit;p50 subunit, -0.476 z-score. The binding signal with RELB subunit;p52 subunit is -0.362 z-score; in assay [3], -0.498 z-score; in assay [4] it was -0.243 z-score.
For the sequence GAGAATACCCC, the binding signal with RELARELA (p65 homodimer) was 0.964 z-score; with p50p50 homodimer it was 1.14 z-score; in the assay with p52p52 homodimer, 0.914 z-score; in assay [1], 1.24 z-score; in assay [2], 1.18 z-score; with RELB subunit;p50 subunit, 1.05 z-score. Further, the figures for the binding signal (with RELB subunit;p52 subunit; in assay [3]; in [4]) were 1.31 z-score, 1.03 z-score and 0.996 z-score, respectively.
With CAGGTGCTCCT, the binding signal is -0.953 z-score in the assay with RELARELA (p65 homodimer); -0.0506 z-score in the assay with p50p50 homodimer; 0.0612 z-score with p52p52 homodimer; -0.571 z-score in assay [1]; -0.266 z-score in assay [2]; -0.45 z-score with RELB subunit;p50 subunit. The binding signal in the assay with RELB subunit;p52 subunit is -0.443 z-score; in assay [3] it was -1.31 z-score; in [4] it was -0.565 z-score.
For GAGGAAATCCT, the binding signal is 0.229 z-score in the assay with RELARELA (p65 homodimer); -0.905 z-score with p50p50 homodimer; -0.463 z-score with p52p52 homodimer; -0.399 z-score in assay [1]; -0.425 z-score in assay [2]; -0.858 z-score in the assay with RELB subunit;p50 subunit. Also, the binding signal in the assay with RELB subunit;p52 subunit is -0.718 z-score; in [3] it was -0.315 z-score; in assay [4], -0.369 z-score.
AAATTGTCCCT: the binding signal is 0.833 z-score with RELARELA (p65 homodimer); 1.43 z-score with p50p50 homodimer; 1.92 z-score with p52p52 homodimer; 1.28 z-score in assay [1]; 1.26 z-score in assay [2]; 1.61 z-score in the assay with RELB subunit;p50 subunit. Moreover, the figures for the binding signal (with RELB subunit;p52 subunit; in [3]; in [4]) were 1.7 z-score, 1.14 z-score and 1.11 z-score, respectively.
As for AAAGGAACCCC, the binding signal with RELARELA (p65 homodimer) is -0.25 z-score; in the assay with p50p50 homodimer it was 0.367 z-score; in the assay with p52p52 homodimer it was 0.122 z-score; in assay [1] it was 0.18 z-score; in assay [2], 0.127 z-score; with RELB subunit;p50 subunit, 0.118 z-score. For the same sequence, the binding signal with RELB subunit;p52 subunit was 0.351 z-score; in assay [3], 0.41 z-score; in assay [4], 0.175 z-score.
For the sequence AAATGCCCCCC, the binding signal turned out to be 0.508 z-score with RELARELA (p65 homodimer); 1.24 z-score with p50p50 homodimer; 0.957 z-score with p52p52 homodimer; 1.43 z-score in assay [1]; 1.32 z-score in assay [2]; 1.4 z-score with RELB subunit;p50 subunit. Besides, the binding signal with RELB subunit;p52 subunit worked out at 1.57 z-score; in assay [3], 1.28 z-score; in assay [4], 0.954 z-score.
As to AGAAATACCCT, the binding signal with RELARELA (p65 homodimer) was 0.554 z-score; with p50p50 homodimer, 1.28 z-score; in the assay with p52p52 homodimer it was 1.33 z-score; in [1], 1.55 z-score; in assay [2], 1.35 z-score; in the assay with RELB subunit;p50 subunit, 1.21 z-score. In addition, the binding signal with RELB subunit;p52 subunit was determined as 1.27 z-score; in [3], 0.817 z-score; in [4], 1.68 z-score.
For GAAAAGTCCCT, the binding signal was 1.43 z-score in the assay with RELARELA (p65 homodimer); 1.36 z-score with p50p50 homodimer; 2.5 z-score in the assay with p52p52 homodimer; 2.07 z-score in assay [1]; 1.79 z-score in assay [2]; 2.67 z-score with RELB subunit;p50 subunit. In addition, the binding signal in the assay with RELB subunit;p52 subunit worked out at 2.22 z-score; in assay [3], 1.59 z-score; in assay [4], 2.16 z-score.
With CGGTAGCCCCT, the binding signal with RELARELA (p65 homodimer) was determined as 0.0258 z-score; with p50p50 homodimer, 0.991 z-score; with p52p52 homodimer, 0.543 z-score; in assay [1], 0.402 z-score; in assay [2], 0.598 z-score; with RELB subunit;p50 subunit, 0.503 z-score. The binding signal in the assay with RELB subunit;p52 subunit worked out at 0.728 z-score; in assay [3], 0.38 z-score; in [4] it was 0.45 z-score.
Regarding CAGTAGACCCC, the binding signal with RELARELA (p65 homodimer) was -0.444 z-score; with p50p50 homodimer it was -0.398 z-score; with p52p52 homodimer it was -0.423 z-score; in assay [1], -0.397 z-score; in assay [2], -0.485 z-score; in the assay with RELB subunit;p50 subunit, -0.472 z-score. In addition, the figures for the binding signal (with RELB subunit;p52 subunit; in assay [3]; in assay [4]) were -0.384 z-score, -0.501 z-score and -0.439 z-score, respectively.
Take CAAAAATCCCC: the binding signal stood at 2.62 z-score with RELARELA (p65 homodimer); 1.37 z-score with p50p50 homodimer; 2.67 z-score with p52p52 homodimer; 2.11 z-score in assay [1]; 2.3 z-score in assay [2]; 2.84 z-score with RELB subunit;p50 subunit. In addition, the values for the binding signal (with RELB subunit;p52 subunit; in assay [3]; in assay [4]) were 2.28 z-score, 1.91 z-score and 2.55 z-score, respectively.
Consider CAATGGTTCCT, for which the binding signal with RELARELA (p65 homodimer) was 0.0242 z-score; in the assay with p50p50 homodimer, -1.26 z-score; in the assay with p52p52 homodimer, -0.536 z-score; in [1], -0.894 z-score; in assay [2], -0.883 z-score; with RELB subunit;p50 subunit it was -0.727 z-score. Moreover, the figures for the binding signal (with RELB subunit;p52 subunit; in assay [3]; in assay [4]) were -0.56 z-score, -0.994 z-score and -0.857 z-score, respectively.
